From PubChem BioAssay (EPA / NIEHS)
Calls of active or inactive are those of the source. How the source made its calls: active means hit-call score of the fitted dose curve at least 0.9, where 1 is the maximum; inactive means score below 0.9.

assay: ATG_PPRE_CIS: Attagene CIS-FACTORIAL HepG2 Assay for human Peroxisome Proliferator-activated Response Element (PPRE) (AID 2282958); details: HepG2 PPRE cis-element reporter, Attagene transcription factor profiling; actives raise or lower the signal
Procedure: ATG_CIS is a cell-based, multiplexed-readout assay that uses HepG2, a human liver cell line, with measurements taken at 24 hours after chemical dosing in a 24-well plate.ATG_PPRE_CIS is one of 52 assay component(s) measured or calculated from the ATG_CIS assay. It is designed to make measurements of mRNA induction, a form of inducible reporter, as detected with fluorescence intensity signals by Reverse transcription polymerase chain reaction (RT-PCR) and Capillary electrophoresis technology.Data from the assay component ATG_PPRE_CIS was analyzed into 1 assay endpoint. This assay endpoint, ATG_PPRE_CIS, was analyzed with bidirectional fitting relative to DMSO as the negative control and baseline of activity. Using a type of inducible reporter, measures of mRNA for gain or loss-of-signal activity can be used to understand the reporter gene at the transcription factor-level as they relate to the gene PPARA and PPARD and PPARG. Furthermore, this assay endpoint can be referred to as a primary readout, because this assay has produced multiple assay endpoints where this one serves a reporter gene function. To generalize the intended target to other relatable targets, this assay endpoint is annotated to the nuclear receptor intended target family, where the subfamily is non-steroidal.
Human liver HepG2 cells are transiently transfected with multiple reporter transcription units (MRTUs) in 6-well plates using FuGene 6 reagent (Roche; 3 ml FuGene/1 mg DNA). The MRTU constructs are regulated by a cis-regulating element (promoter). […] A major difference between the CIS and TRANS system is that in CIS activities of endogenous TFs are measured, whereas the TRANS assay evaluates changes in activities of exogenous, chimeric NR-Gal4 proteins. […] At the end of 24 hour incubation, total RNA was isolated using TriZol reagent (Invitrogen). The isolated RNA is then reverse-transcribed using oligo(dT) primer and Mo-MLV reverse transcriptase (Invitrogen) with DNAse I (Ambion) treatment for 30 min. The one-tenth of the produced cDNA was amplified by PCR using Taq DNA polymerase (Invitrogen) and two reporter sequence-specific primers. The PCR products were fluorescently labeled by primer extension with 6-arboxyfluorescein (6-FAM) 5'-labeled reporter sequence-specific primer (2 min at 95 C, 20 s at 68 C and 10 min at 72 C) and these products were digested with 5U of HpaI (New England Biolabs) for 2h at 37 C. The fragments were purified using Qiaquick PCR columns (Qiagen), analyzed on an ABI 3130xL genetic analyzer (Applied Biosystems) with peak positions identified by using a set of X-rhodamine (ROX)-labeled MapMarker1000 molecular weight standards (BioVentures). The raw capillary electrophoresis data was processed using Attagraph software (Attagene).

SMILES	outcome	AC50
O=C(C1CCCCC1)N1CC(=O)N2CCc3ccccc3C2C1 (stereo not given)	inactive	
CC1=C(CC(=O)O)c2cc(F)ccc2/C1=C\c1ccc(S(C)=O)cc1 (stereo not given)	inactive	
CCCCNC(N)=O	inactive	
O=C(OCc1ccccc1)c1ccccc1	inactive	
CC(=O)c1nccs1	inactive	
Nc1nnc(-c2ccc([N+](=O)[O-])o2)o1	inactive	
CCOC(=O)c1ccccc1	inactive	
O=C(Oc1ccccc1)c1ccccc1	inactive	
C=C(C)C(=O)OCCCCCC	inactive	
Cc1cc(O)cc(C)c1Cl		37.1 µM (active)
C=C1CC[C@H]2C[C@@H]1C2(C)C	inactive	
CNC(=C[N+](=O)[O-])NCCSCc1csc(CN(C)C)n1	inactive	
CCCc1c(OCCCCc2nn[nH]n2)ccc(C(C)=O)c1O		2.26 µM (active)
COc1ccc2ccccc2c1	inactive	
Cc1cc(C)c(S(=O)(=O)O)cc1N=Nc1cc(S(=O)(=O)O)c2ccccc2c1O	inactive	
NC(N)=Nc1nc(CSCCC(N)=NS(N)(=O)=O)cs1	inactive	
C[Si](C)(C)O[Si](C)(C)O[Si](C)(C)C	inactive	
Sc1nc2ccccc2s1		35.7 µM (active)
CCCOCCC	inactive	
CC(C)n1c(/C=C/[C@@H](O)C[C@@H](O)CC(=O)O)c(-c2ccc(F)cc2)c2ccccc21		36.3 µM (active)

SMILES	outcome	AC50
OCCOCCOCCOCCOCCO	inactive	
O=S(=O)(O)c1cccc2ccccc12	inactive	
O=[N+]([O-])c1ccc2nc[nH]c2c1	inactive	
CC(C)CC(=O)CC(C)CC(C)C (stereo not given)	inactive	
CCC(C)NC(N)=O (stereo not given)	inactive	
CCCCCCCC#N	inactive	
CO[Si](CCCNCCN)(OC)OC	inactive	
OCCN(CCO)c1cccc(Cl)c1	inactive	
CCCCCC1CCCC(=O)O1 (stereo not given)	inactive	
CCCCCCCCCCCCCCCCCC[N+](C)(C)C		6.2 µM (active)
COC(=O)c1ccccc1	inactive	
O=C(O)c1cc(Cl)cc(Cl)c1O	inactive	
Cc1ccnc(N)c1	inactive	
COCCCN	inactive	
O=C(CC(C(=O)OC1CCCCC1)S(=O)(=O)O)OC1CCCCC1 (stereo not given)	inactive	
CCCCCCCCCCC1CO1 (stereo not given)	inactive	
Oc1ccc(Oc2ccccc2)cc1		48 µM (active)
CCCCCC[C@@H](O)C/C=C\CCCCCCCC(=O)O		45.7 µM (active)
CCCCCCC1CCC(=O)O1 (stereo not given)	inactive	
CC(C)CC(=O)O	inactive	
